The values below come from PubChem BioAssay (NCATS).

Inconclusive results are not listed. The source made the active and inactive calls. Calls come from the whole dose curve; as a rule, active = well fitted inhibition curve with a large enough effect; inconclusive = small, poorly fitted or top-dose-only effect; inactive = flat fitted curve, though single readings scatter.

Common to all, as to test: qHTS profiling for inhibitors of Plasmodium falciparum proliferation (AID 504749); note: nearly all actives have a fitted effect of over 60% in size
Conditions in all cases: P. falciparum in erythrocytes, SYBR Green DNA, 72 h; series mostly up to 28.7 µM
A general note: Quantitative high-throughput screening tests each substance at several concentrations.

One assay deals with CP262. The gist of the method: (§1)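 Fluorescence of SYBR Green-bound parasite DNA, read at 485/535 nm, served as the growth measure. Infected erythrocytes were cultured with compound 72 h; artemisinin (0.29 uM) and DMSO wells defined the normalization range.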
For the next assay, the system named is CP265. The gist of the method: as §1
In a further assay the test system is CP266. The method, boiled down:
as §1

In a further assay the test system is CP268. The method, boiled down: as §1
Another assay deals with CP269. The method, boiled down: as §1
The next assay deals with CP286. The method, boiled down:
as §1

For a further assay, the system named is CP291. The gist of the method: as §1
The test system of the next assay is CP297. The gist of the method:
as §1

In the next assay the test system is CP305. The method, boiled down:
as §1

The test system of a further assay is CP315. The gist of the method:
as §1
Potency is the fitted concentration of half-maximal effect.

Take `O=C(Nc1ccc(C(=O)O)c(O)c1)c1ccccc1`: the Potency entry with CP262, in the assay with CP265, in the assay on CP266, in the assay on CP268, with CP269 and with CP286 was “inactive” in each case. Further, the Potency result in the assay on CP291, in the assay on CP297, with CP305 and in the assay with CP315 was “inactive” throughout.
Take `Cc1c(Nc2ncccc2C(=O)O)cccc1C(F)(F)F`: the Potency entry in the assay with CP262, with CP265, with CP266, with CP268, in the assay with CP269 and in the assay with CP286 was “inactive” throughout. The Potency entry in the assay with CP291, in the assay on CP297, in the assay on CP305 and with CP315 was “inactive” throughout.
Turning to `Cc1ccc(C(=O)c2ccc(CC(=O)O)n2C)cc1`, the Potency result with CP262, with CP265, in the assay with CP266, with CP268, with CP269 and with CP286 was “inactive” throughout. For the same molecule, the Potency entry with CP291, in the assay on CP297, in the assay with CP305 and in the assay on CP315 was “inactive” in each case.
For `C=CCCCCCCCCC(=O)O`, the Potency result in the assay on CP262, in the assay with CP265, in the assay with CP266, in the assay with CP268, in the assay with CP269 and with CP286 was “inactive” throughout. Besides, the Potency result in the assay on CP291, with CP297, with CP305 and in the assay with CP315 was “inactive” each time.
For the molecule `CCCCCC[C@@H](O)C/C=C\CCCCCCCC(=O)O`, the Potency entry with CP262, with CP265, in the assay with CP268, with CP269, with CP286 and with CP291 was “inactive” throughout. Further, the Potency entry with CP297, in the assay with CP305 and with CP315 was “inactive” in each case.
With `[O-][n+]1ccccc1SSc1cccc[n+]1[O-]`, the Potency is 1070 nM (active) in the assay on CP262; 1260 nM (active) in the assay with CP265; 1510 nM (active) in the assay on CP266; 849 nM (active) with CP268; 1070 nM (active) in the assay with CP269; 891 nM (active) in the assay with CP286. Moreover, the Potency is 1200 nM (active) in the assay on CP291, 1350 nM (active) in the assay on CP297, 953 nM (active) in the assay on CP305 and 1690 nM (active) in the assay with CP315.
In the case of `COc1ccc(-c2cc(=S)ss2)cc1`, the Potency result in the assay with CP262, with CP265, in the assay on CP266, in the assay with CP268, in the assay with CP269 and in the assay on CP286 was “inactive” each time. Moreover, the Potency entry in the assay with CP291, with CP297, in the assay with CP305 and in the assay with CP315 was “inactive” in each case.
In the case of `CCCC(=O)OC[C@@H](OC(=O)CCC)[C@@H](OC(=O)CCC)[C@H](Cn1c2nc(=O)[nH]c(=O)c-2nc2cc(C)c(C)cc21)OC(=O)CCC`, the Potency entry in the assay with CP262, with CP266, with CP268, in the assay on CP269, with CP291 and with CP297 was “inactive” in each case. Besides, in the assay with CP315, the Potency entry was “inactive”.
Turning to `O=c1[nH]c2ccccc2n1CCCN1CCN(C(c2ccccc2)c2ccccc2)CC1`, the Potency entry with CP262 and with CP315 was “inactive” each time.
For the molecule `CN1CCN(c2cc3c(nn2)Oc2ccccc2N3C)CC1`, the Potency result in the assay with CP262, in the assay on CP265, in the assay with CP268, in the assay on CP269, with CP286 and with CP291 was “inactive” throughout. Moreover, the Potency result with CP297, in the assay with CP305 and in the assay on CP315 was “inactive” in each case.
In the case of `c1ccc2sc(SSc3nc4ccccc4s3)nc2c1`, the Potency result with CP262, in the assay with CP265, in the assay on CP268, with CP269, in the assay with CP286 and with CP291 was “inactive” throughout. Besides, the Potency entry in the assay with CP297, with CP305 and in the assay with CP315 was “inactive” each time.
On to `Nc1ccc(O)c(C(=O)O)c1`, for which the Potency result in the assay on CP262, in the assay with CP265, in the assay with CP268, with CP269, in the assay with CP286 and in the assay with CP291 was “inactive” each time. In addition, the Potency entry in the assay with CP297, in the assay on CP305 and with CP315 was “inactive” in each case.
As to `N=c1ccn2c(n1)O[C@H]1[C@H](O)[C@@H](CO)O[C@H]12`, the Potency result in the assay on CP262, in the assay with CP265, with CP266, with CP268, in the assay on CP269 and in the assay with CP286 was “inactive” each time. Besides, the Potency entry in the assay with CP291, with CP305 and in the assay on CP315 was “inactive” in each case.
Regarding `O=C(/C=C/c1ccccc1)NCCO`, the Potency entry in the assay with CP262, in the assay with CP265, in the assay with CP266, in the assay on CP268, with CP269 and in the assay on CP286 was “inactive” each time. Besides, the Potency result in the assay on CP291, in the assay on CP297, in the assay with CP305 and in the assay on CP315 was “inactive” each time.
For the molecule `O=C(O)c1cc(O)c(O)c(O)c1`, the Potency result in the assay on CP265, with CP266, with CP268, in the assay on CP269, with CP286 and with CP291 was “inactive” each time. Besides, the Potency entry in the assay on CP297, with CP305 and in the assay with CP315 was “inactive” each time.
Take `Nc1c(CC(=O)O)cccc1C(=O)c1ccc(Br)cc1`: the Potency entry in the assay with CP262, in the assay with CP265, in the assay on CP266, in the assay on CP268, in the assay with CP269 and in the assay on CP286 was “inactive” throughout. Moreover, the Potency entry in the assay on CP291, in the assay with CP305 and in the assay on CP315 was “inactive” each time.
As to `Oc1c(Br)cc(Br)c2cccnc12`, the Potency entry with CP265, with CP266, with CP268, in the assay with CP269, in the assay on CP286 and with CP291 was “inactive” each time. In addition, the Potency result in the assay on CP297, in the assay with CP305 and in the assay on CP315 was “inactive” throughout.
